# An excerpt weighted towards active compounds, which were near 4.8% of everything screened.
# hgDAF-12 ag: hgDAF-12 agonism, primary luciferase screen | HEK293 GAL4-hgDAF12 UAS-luciferase reporter, agonist luminescence; normalized to butyrate control | activation, % at 6.8 µM | 370,000 tested, 1.8% active;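 active = activation above a cutoff set at the mean of all screened compounds plus 3 SD, cut at about 10% in these data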;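 also: 0% = DMSO wells and 100% = sodium butyrate wells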
# NR1D1 modulator: Rev-erb alpha (human) modulation; Rev-erbα–FITC-DNA binding, fluorescence polarization, 90 min; 370,000 tested, 0.79% active; P20393; activity, % at 10 µM;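 active = activity above about 14%, limit read from the data; passing the limit was not always enough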;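 also: 0% = DMSO wells with 35 nM protein and 100% = DMSO wells with 750 nM protein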
# Target sequence (P20393 whole entry, looked up): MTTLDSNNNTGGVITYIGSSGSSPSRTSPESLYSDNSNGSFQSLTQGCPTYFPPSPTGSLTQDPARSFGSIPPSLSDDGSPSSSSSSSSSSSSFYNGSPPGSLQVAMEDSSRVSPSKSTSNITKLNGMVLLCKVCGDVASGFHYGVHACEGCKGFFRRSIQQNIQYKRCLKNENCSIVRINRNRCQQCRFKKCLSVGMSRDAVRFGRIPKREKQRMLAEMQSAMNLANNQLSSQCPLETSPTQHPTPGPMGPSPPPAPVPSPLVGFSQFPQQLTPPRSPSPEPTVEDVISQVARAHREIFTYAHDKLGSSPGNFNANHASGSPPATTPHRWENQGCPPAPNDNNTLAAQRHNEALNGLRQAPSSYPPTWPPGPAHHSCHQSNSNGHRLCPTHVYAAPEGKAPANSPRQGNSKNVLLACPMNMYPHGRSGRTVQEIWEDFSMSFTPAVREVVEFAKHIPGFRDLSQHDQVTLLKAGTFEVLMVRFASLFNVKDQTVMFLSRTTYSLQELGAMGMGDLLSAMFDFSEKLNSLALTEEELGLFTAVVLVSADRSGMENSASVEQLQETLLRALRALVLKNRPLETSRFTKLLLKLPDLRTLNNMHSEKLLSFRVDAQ
# hcDAF12 agonist: H. contortus DAF-12 activation, primary screen | 370,000 tested, 1.4% active | activation, % at 6.8 µM | HEK293 hcDAF-12 lit1-tk-luc reporter, luminescence; 0% DMSO, 100% Δ7-dafachronic acid | AID 652067;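 active = activation above the mean of all tested compounds plus 3 SD, cut at about 5.5% in these data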;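 also: 100% = response to 3 µM Δ7-dafachronic acid high control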
# DAX1 inh-1: inhibitors of human orphan nuclear receptor DAX1 (NR0B1) | inhibition, % at 6.75 µM | HEK293 Gal4-DAX1 luciferase reporter, luminescence | P51843 | 340,000 tested, 0.99% active;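 active = inhibition above the mean over all tested compounds plus 3 SD, cut at about 4.2% in these data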;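 also: 0% = DAX1-transfected cells with DMSO and 100% = empty-vector control cells with DMSO; inhibition shows as a rise in luminescence from relieved DAX1 repression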
# DAX1 inh-2: DAX1 (NR0B1) inhibition, primary screen. HEK293T StAR-luciferase reporter, SF-1/DAX-1 repression relief. 370,000 tested, 1.1% active. inhibition, % at 6.8 µM;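 active = inhibition above the mean over all tested compounds plus 3 SD, cut at about 3.6% in these data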;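 also: 0% = DAX-1 cells with DMSO and 100% = cells lacking DAX-1 with DMSO; higher inhibition means more luminescence from relief of DAX-1 repression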
# ssDAF12 agonist: activators of S. stercoralis DAF-12 nuclear receptor. activation, % at 6.8 µM. AID 652126. 370,000 tested, 1% active. HEK293 ssDAF-12/GRIP1 lit1-tk-luc reporter, luminescence; % of 3 µM dafachronic acid response;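 active = activation above the mean over all tested compounds plus 3 SD, cut at about 0.9% in these data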;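 also: 0% = DMSO-only wells and 100% = 3 µM delta7-dafachronic acid wells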
# The depositor's hits bear a star; · = no result shown.
SMILES,hgDAF-12 ag,NR1D1 modulator,hcDAF12 agonist,DAX1 inh-1,DAX1 inh-2,ssDAF12 agonist
CCOC(=O)CC[C@@H]1CC[C@]2(CCCN(Cc3ccc(Cl)cc3)C2)O1,2,-5,1,·,0,0
N#C/C(=C/c1ccc(-c2cc([N+](=O)[O-])ccc2Cl)o1)C(N)=O,-5,-34,-2,9.3*,-2,-2
CCC(=O)Nc1ccc2c(c1)OCCO2,-1,6,-1,-1,-1,-2
CC1=CC2=NC(=O)/C(=C\c3cccn3CCOc3ccccc3C)C(=N)N2O1,-2,2,-4,1,-1,-2
O=C(C1CCCN1S(=O)(=O)c1cccc2nsnc12)N1CCN(c2ccccc2)CC1 (stereo not given),·,·,·,-1,·,·
O=C(Nc1ccccc1F)c1ccc2ncsc2c1,13*,-1,1,0,0,0
CCC(c1nnc(SCC(=O)Nc2ccc(NC(C)=O)cc2)n1Cc1ccccc1)N(C)C (stereo not given),2,-5,1,1,-1,-1
CC(C)N(c1nnc(N)s1)C(C)C,0,-2,3,5.0*,-1,0
C(=NN=Cc1c[nH]c2ccccc12)c1c[nH]c2ccccc12,3,-3,6.1*,1,0,0
COc1ccc(OCC(=O)N2CCCC2=O)c([N+](=O)[O-])c1,-2,6,-1,0,-1,-1
FC(F)(F)c1ccccc1Cc1c(C2CCCCC2)nc2c3ccccc3ccn12,3,1,2,·,2,1.7*
CCSc1nnc(NC(=O)c2csc3c2CCCC3)s1,-2,12,-2,-1,1,-1
C[C@@H]1CN(C(=O)c2cc(COc3cccc(C(F)(F)F)c3)on2)C[C@H](C)O1,11*,7,3,2,3,-1
CN(C)c1ccc2c(c1)C(=NO)c1ccccc1-2,·,·,·,4.4*,·,·
O=C1Nc2cc(C(=O)NCCN3CCCCCC3)ccc2S/C1=C/c1ccccc1F,0,-1,-1,1,1,-1
O=C(CNC(=O)c1ccc(Cl)cc1Cl)OCCOc1ccccc1,-2,6,-1,1,3.9*,-1
Cc1ccnc(NC(=O)c2ccc3c(c2)C(=O)N(CC(C)C)C3=O)c1,5,1,1,0,3.7*,-1
C=CCN1[C@@H](Cc2ccccc2)COc2cccc(F)c2S1(=O)=O,0,-4,-2,·,-1,-2
COc1ccc(NS(=O)(=O)c2cccc(C(=O)NCC(c3ccc(OC)cc3)N3CCOCC3)c2)cc1 (stereo not given),-1,9,-1,-1,-1,-1
CC(C)(C)c1ccc(-c2nnc(SCC(=O)c3ccc4ccccc4c3)n2-c2ccc(Cl)cc2)cc1,-3,-1,2,·,0,-1
O=C(O)/C=C/C(=O)Nc1ccc(-n2nccc2C(F)(F)F)cc1,2,2,1,4.2*,0,-1
Cc1ccc(OCCNC(=O)[C@@H](Cc2ccccc2)NC(=O)[C@H]2O[C@@H](n3ccc(=O)[nH]c3=O)[C@H](O)[C@@H]2O)cc1C,-2,-5,-3,·,1,-1
S=C(Nc1cc(Cl)cc(Cl)c1)NC(c1ccccc1)c1ccccc1,-7,2,-4,·,·,-2
O=C(c1cc(COc2ccc(F)cc2F)on1)N1CC2C[C@@H]3CC1C[C@H](C2)C3,8,-3,2,1,1,0
Cc1c(C(=O)NCC2CCCO2)oc2ccc(S(=O)(=O)N3CCCC3)cc12 (stereo not given),-1,3,0,1,-1,-1
SMILES,hgDAF-12 ag,NR1D1 modulator,hcDAF12 agonist,DAX1 inh-1,DAX1 inh-2,ssDAF12 agonist
Cc1onc(NC(=O)c2ccc(Cl)cc2Cl)c1Br,11*,-6,1,-1,2,-1
CS(=O)(=O)c1ccc(C(=O)NC2CCCCC2)cc1,1,-5,2,-1,0,-1
CC(c1c[nH]c2ccccc12)c1cn(C)c2ccccc12 (stereo not given),2,-4,2,·,-1,-1
c1ccc(Cc2cc(-c3ccccc3)on2)cc1,10,0,1,5.5*,0,-1
CCOC(=O)c1sc(NC(=O)Nc2ccccc2F)nc1C,2,4,3,-2,3.7*,0
Cc1ccccc1-c1nc2sc3c(c2c(=O)n1N)CCCC3,-2,-3,-2,4.5*,0,-1
Cn1c(=O)c2c(nc(NCC(O)CO)n2CCc2ccccc2)n(C)c1=O (stereo not given),2,4,1,5.4*,0,-1
Cc1ccc(NC(=O)CSc2nnc(-c3cc(-c4ccc(Cl)cc4)n[nH]3)n2N)cc1,3,5,4,·,0,-1
COc1ccc(NC(=O)c2cc(S(=O)(=O)N3CCCC3)ccc2OC)cc1,-1,-4,-2,0,0,-2
CCSc1nnc(N2C(=O)CC(c3ccsc3)C3=C2CC(C)(C)CC3=O)s1 (stereo not given),-3,-4,-2,5.3*,2,-1
Clc1ccccc1Cn1nnc(-c2ccccc2)n1,2,0,0,0,0,4.3*
O=C(c1ccccc1)N1CC[C@H]2[C@H](CCCN2Cc2ccccc2)C1,0,-2,1,·,0,-2
NC(=O)c1ccccc1OCCOCCOCCOc1ccccc1C(N)=O,-1,-3,-1,1,1,-1
S=C(c1ccc(-c2cccc(Cl)c2)o1)N1CCOCC1,13*,6,6,3,4,0
CCOC(=O)c1c(C)[nH]c(C(=O)NCc2ccccn2)c1C,5,4,0,1,4.1*,0
CCOc1ccccc1-n1nnnc1SCc1nc2ccccc2s1,6,-5,4,1,2,3.6*
CC(=O)N1CCOc2cc(S(=O)(=O)NCc3ccc(F)cc3)c(C)cc21,0,7,-2,5.6*,0,-1
CC(C)c1nnc(NC(=O)c2sc3ccccc3c2Cl)s1,10,2,5.9*,3,1,0
CSc1ccc(/C=N/NC(=O)CNc2ccc3ccccc3c2)cc1,3,7,5,0,-1,0
COc1ccc(C2CC(C)(c3ccc(OC)cc3)Nc3ccccc3N2)cc1 (stereo not given),12*,0,5.7*,1,2,-1
O=C(OCCCCOC(=O)c1ccccc1)c1ccccc1,0,3,4,-2,0,-1
COc1ccc(N2C(=O)[C@H]3[C@@H](C2=O)C2c4ccccc4C=NN2[C@H]3C(=O)C(C)(C)C)cc1 (stereo not given in full),0,4,-1,5.6*,0,-2
O=C(NC1CCCCN(Cc2cccc(C(F)(F)F)c2)C1=O)c1cccc(C(F)(F)F)c1 (stereo not given),-2,0,-2,·,-1,-1
